# From PubChem BioAssay
# Calls of active or inactive are those of the source.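 The calls were made as follows, unless noted: active = normalized viability below 100% at a tested concentration; inactive = the rest.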
# Assays:
# [1] = drug combination growth inhibition, ovarian cancer – cell-based, oncology-focused library, rucaparib conditional, profiling panel (AID 1508598); conditions: patient-derived ovarian cancer cells, CellTiter-Glo viability, 144 h, stronger effect = lower value
# [2] = liver-stage malaria parasite load reduction – cell-based, known kinase inhibitor set, luminescence, hepatoma host viability (AID 624392; call rule not given here;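 also: infected cells incubated roughly two days before readout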); conditions: Plasmodium liver stage in hepatoma cells, luciferase luminescence, concentration not given here; liver cell % of control: measured here: host liver cell viability; parasite % of control: stronger effect = lower value
# [3] = altered dexamethasone sensitivity, NF-kB reporter, cell-based, luciferase, IL-1B stimulus (AID 624486; call rule not given here;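 as to percent of negative control (+Dex): 100% = mean signal of vehicle control wells on the plate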); conditions: IL-1B + dexamethasone, luminescence; percent of negative control (+Dex): actives lie on both sides, concentration not given here; z-score: measured here: IL-1B alone, no Dex
# [4] = C. elegans survival during P. aeruginosa infection – whole organism (AID 651566; call rule not given here;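 also: tested at 14 µM; sign flipped so higher z means a lower ratio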); conditions: C. elegans killed by P. aeruginosa, survival ratio
# [5] = pro-inflammatory signaling induction in mouse macrophages – cell-based, murine, luminescence (AID 652131; call rule not given here); conditions: murine macrophage pro-inflammatory reporter, stronger effect = higher value
# [6] = MELAS cybrid and Rieske KO viability enhancers – cell-based, MELAS cybrids, Rieske KO mouse fibroblasts, CellTiter-Glo, primary screen (AID 1508586;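 active = mean z-score across replicates of 1.96 or higher in either the MELAS or the Rieske mutant cell line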;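 also: z relative to plate mean and SD of compound and empty wells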); conditions: low glucose
# [7] = galactose survival enhancers in mitochondrial complex I cybrids – cell-based, galactose medium, ATP luminescence, primary screen (AID 1645843;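 active = z-score of at least 1.8 in each of two replicates, scored against plate mean and spread of sample wells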;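 also: positive z means more ATP and so rescue of galactose-driven cybrid death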); conditions: complex I mutant cybrid cells, 72 h, stronger effect = higher value
# [8] = at 0.000305 µM, OCI-C5x cells, with rucaparib 10 µM, 100% = cells with rucaparib alone
# [9] = at 0.000305 µM, OCI-C5x cells, without rucaparib
# [10] = at 0.000305 µM, OCI-P5x cells, with rucaparib 20 µM, 100% = cells with rucaparib alone
# [11] = at 0.000305 µM, OCI-P5x cells, without rucaparib
# [12] = at 0.00122 µM, OCI-C5x cells, with rucaparib 10 µM, 100% = cells with rucaparib alone
# [13] = at 0.00122 µM, OCI-C5x cells, without rucaparib
# [14] = at 0.00122 µM, OCI-P5x cells, with rucaparib 20 µM, 100% = cells with rucaparib alone
# [15] = at 0.00122 µM, OCI-P5x cells, without rucaparib
# [16] = at 0.00488 µM, OCI-C5x cells, with rucaparib 10 µM, 100% = cells with rucaparib alone
# [17] = at 0.00488 µM, OCI-C5x cells, without rucaparib
# [18] = at 0.00488 µM, OCI-P5x cells, with rucaparib 20 µM, 100% = cells with rucaparib alone
# [19] = at 0.00488 µM, OCI-P5x cells, without rucaparib
# [20] = at 0.0195 µM, OCI-C5x cells, with rucaparib 10 µM, 100% = cells with rucaparib alone
# [21] = at 0.0195 µM, OCI-C5x cells, without rucaparib
# [22] = at 0.0195 µM, OCI-P5x cells, with rucaparib 20 µM, 100% = cells with rucaparib alone
# [23] = at 0.0195 µM, OCI-P5x cells, without rucaparib
# [24] = at 0.0781 µM, OCI-C5x cells, with rucaparib 10 µM, 100% = cells with rucaparib alone
# [25] = at 0.0781 µM, OCI-C5x cells, without rucaparib
# [26] = at 0.0781 µM, OCI-P5x cells, with rucaparib 20 µM, 100% = cells with rucaparib alone
# [27] = at 0.0781 µM, OCI-P5x cells, without rucaparib
# [28] = at 0.313 µM, OCI-C5x cells, with rucaparib 10 µM, 100% = cells with rucaparib alone
# [29] = at 0.313 µM, OCI-C5x cells, without rucaparib
# [30] = at 0.313 µM, OCI-P5x cells, with rucaparib 20 µM, 100% = cells with rucaparib alone
# [31] = at 0.313 µM, OCI-P5x cells, without rucaparib
# [32] = at 1.25 µM, OCI-C5x cells, with rucaparib 10 µM, 100% = cells with rucaparib alone
# [33] = at 1.25 µM, OCI-C5x cells, without rucaparib
# [34] = at 1.25 µM, OCI-P5x cells, with rucaparib 20 µM, 100% = cells with rucaparib alone
# [35] = at 1.25 µM, OCI-P5x cells, without rucaparib
# [36] = at 5 µM, OCI-C5x cells, with rucaparib 10 µM, 100% = cells with rucaparib alone
# [37] = at 5 µM, OCI-C5x cells, without rucaparib
# [38] = at 5 µM, OCI-P5x cells, with rucaparib 20 µM, 100% = cells with rucaparib alone
# [39] = at 5 µM, OCI-P5x cells, without rucaparib
# [40] = MELAS cybrid survival, CellTiter-Glo 48 h, stronger effect = higher value
# [41] = Rieske KO mouse fibroblast survival, CellTiter-Glo 72 h
compound,measurement,setting,value
CC(=O)OCC(=O)[C@]1(O)[C@H](C)C[C@H]2[C@@H]3CCC4=CC(=O)C=C[C@]4(C)[C@]3(F)[C@H](O)C[C@@]21C,viability,[1]; [8],119% (inactive)
same,viability,[1]; [9],119% (inactive)
same,viability,[1]; [10],107% (inactive)
same,viability,[1]; [11],108% (inactive)
same,viability,[1]; [12],121% (inactive)
same,viability,[1]; [13],125% (inactive)
same,viability,[1]; [14],105% (inactive)
same,viability,[1]; [15],106% (inactive)
same,viability,[1]; [16],131% (inactive)
same,viability,[1]; [17],122% (inactive)
same,viability,[1]; [18],110% (inactive)
same,viability,[1]; [19],105% (inactive)
same,viability,[1]; [20],124% (inactive)
same,viability,[1]; [21],123% (inactive)
same,viability,[1]; [22],109% (inactive)
same,viability,[1]; [23],99.6% (active)
same,viability,[1]; [24],118% (inactive)
same,viability,[1]; [25],112% (inactive)
same,viability,[1]; [26],104% (inactive)
same,viability,[1]; [27],98.1% (active)
same,viability,[1]; [28],113% (inactive)
same,viability,[1]; [29],113% (inactive)
same,viability,[1]; [30],100% (inactive)
same,viability,[1]; [31],94.5% (active)
same,viability,[1]; [32],122% (inactive)
same,viability,[1]; [33],123% (inactive)
same,viability,[1]; [34],97.6% (active)
same,viability,[1]; [35],94.3% (active)
same,viability,[1]; [36],115% (inactive)
same,viability,[1]; [37],110% (inactive)
same,viability,[1]; [38],88.4% (active)
same,viability,[1]; [39],84.6% (active)
O=C(Nc1ccc(Oc2ccc3nc(NC(=O)c4ccco4)[nH]c3c2)cc1)Nc1cc(C(F)(F)F)ccc1F,liver cell % of control,[2],140%
same,parasite % of control,[2],37.4% (inactive)
same,percent of negative control (+Dex),[3],81.5% (inactive)
same,z-score,[3],-2.38
same,z-score,[4],-0.605 (inactive)
same,z-score,[5],-0.544 (inactive)
same,z-score,[6]; [40],-1.24
same,z-score,[6]; [41],6.9
Cc1cc(-c2cc3c(n(C)c2=O)CCN(Cc2c(C)nc4sccn24)C3)ccc1F,z-score,[6]; [40],-0.189 (inactive)
same,z-score,[6]; [41],0.11
same,z-score,[7],0.27 (inactive)
O=C1N[C@H](CO)C(=O)N2CCN(C(=O)c3ccc(F)cc3)C[C@H]12,z-score,[6]; [40],1.91 (inactive)
same,z-score,[6]; [41],-0.948
same,z-score,[7],-0.325 (inactive)
NC(=O)c1cc(-c2ccc(F)cc2)cc(-c2ccncc2)c1N,liver cell % of control,[2],110%
same,parasite % of control,[2],93.1% (inactive)
same,percent of negative control (+Dex),[3],92.5% (inactive)
same,z-score,[3],0.27
same,z-score,[4],0.64 (inactive)
same,z-score,[5],-0.928 (inactive)
same,z-score,[6]; [40],-0.833 (inactive)
same,z-score,[6]; [41],0.289
CC(=O)O[C@@]1(C(C)=O)CC[C@H]2[C@@H]3C[C@H](C)C4=CC(=O)CC[C@]4(C)[C@@H]3CC[C@@]21C,viability,[1]; [8],108% (inactive)
same,viability,[1]; [9],122% (inactive)
same,viability,[1]; [10],94.9% (active)
same,viability,[1]; [11],101% (inactive)
same,viability,[1]; [12],113% (inactive)
same,viability,[1]; [13],120% (inactive)
same,viability,[1]; [14],101% (inactive)
same,viability,[1]; [15],103% (inactive)
same,viability,[1]; [16],122% (inactive)
same,viability,[1]; [17],119% (inactive)
same,viability,[1]; [18],103% (inactive)
same,viability,[1]; [19],107% (inactive)
same,viability,[1]; [20],114% (inactive)
same,viability,[1]; [21],118% (inactive)
same,viability,[1]; [22],104% (inactive)
same,viability,[1]; [23],113% (inactive)
same,viability,[1]; [24],106% (inactive)
same,viability,[1]; [25],114% (inactive)
same,viability,[1]; [26],94% (active)
same,viability,[1]; [27],111% (inactive)
same,viability,[1]; [28],122% (inactive)
same,viability,[1]; [29],118% (inactive)
same,viability,[1]; [30],102% (inactive)
same,viability,[1]; [31],110% (inactive)
same,viability,[1]; [32],107% (inactive)
same,viability,[1]; [33],120% (inactive)
same,viability,[1]; [34],106% (inactive)
same,viability,[1]; [35],111% (inactive)
same,viability,[1]; [36],105% (inactive)
same,viability,[1]; [37],121% (inactive)
same,viability,[1]; [38],92.5% (active)
same,viability,[1]; [39],105% (inactive)
Cn1ccnc1CN1C[C@@H](CN2CCOCC2)C[C@@H](C(=O)N2CCCC2)C1,z-score,[6]; [40],0.188 (inactive)
same,z-score,[6]; [41],0.125
same,z-score,[7],-0.64 (inactive)
CC1(C)O[C@@H]2C[C@H]3[C@@H]4CCC5=CC(=O)C=C[C@]5(C)[C@]4(F)[C@H](O)C[C@]3(C)[C@@]2(C(=O)CO)O1,viability,[1]; [8],108% (inactive)
same,viability,[1]; [9],124% (inactive)
same,viability,[1]; [10],97.2% (active)
same,viability,[1]; [11],122% (inactive)
same,viability,[1]; [12],116% (inactive)
same,viability,[1]; [13],123% (inactive)
same,viability,[1]; [14],101% (inactive)
same,viability,[1]; [15],116% (inactive)
same,viability,[1]; [16],106% (inactive)
same,viability,[1]; [17],117% (inactive)
same,viability,[1]; [18],96.8% (active)
same,viability,[1]; [19],110% (inactive)
same,viability,[1]; [20],105% (inactive)
same,viability,[1]; [21],122% (inactive)
same,viability,[1]; [22],92.8% (active)
same,viability,[1]; [23],107% (inactive)
same,viability,[1]; [24],108% (inactive)
same,viability,[1]; [25],120% (inactive)
same,viability,[1]; [26],92.1% (active)
same,viability,[1]; [27],110% (inactive)
same,viability,[1]; [28],105% (inactive)
same,viability,[1]; [29],114% (inactive)
same,viability,[1]; [30],90.6% (active)
same,viability,[1]; [31],106% (inactive)
same,viability,[1]; [32],109% (inactive)
same,viability,[1]; [33],108% (inactive)
same,viability,[1]; [34],84% (active)
same,viability,[1]; [35],97.8% (active)
same,viability,[1]; [36],109% (inactive)
same,viability,[1]; [37],99.9% (active)
same,viability,[1]; [38],78.5% (active)
same,viability,[1]; [39],90.4% (active)
